HSF1 activator – increases HSF-1 driven luciferase reporter signal; NIH3T3-HGL HSF-1 luciferase reporter, MG132, 8 h; 100% = twice DMSO control signal; activation, % at 9 µM; 300,000 compounds, 1.7% hits;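 active means mean replicate activation of at least 50% with a set share of replicates each reaching 50%; inconclusive means only one of those two conditions met; inactive means mean below 50% and too few replicates reaching it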
TROY NFkB inh – blocks TROY-dependent signaling in reporter cells. Q293 LMP1-TROYcd NF-kB luciferase reporter, 4 h. inhibition, % at 10 µM. 360,000 compounds, 0.98% hits. AID 1347056;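 active means compounds whose plate-normalised and pattern-corrected inhibition of the luciferase reporter signal at the single screening dose is 50% or more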
HSP90 inh – inhibitors of HSP90 luciferase refolding in rabbit reticulocyte lysate; luciferase refolding luminescence, 3 h; inhibition, % at 5.6 µM; 290,000 compounds, 0.91% hits; AID 1789;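 active means inhibition above the screen-wide mean plus 3 SD, computed separately per campaign, cut at about 16% in these data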;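 further: inhibitors lower the luminescence because luciferase stays unfolded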
TWEAK Fn14 block – blocks TWEAK-Fn14 interaction in a reporter cell assay | TWEAK-stimulated Fn14 reporter cells, luciferase luminescence, 8 h | inhibition, % at 10 µM | 360,000 compounds, 2% hits; in the data active means inhibition above about 50%
EBV LMP1 NFkB – Epstein-Barr LMP1 NF-kappaB reporter inhibition; LMP1-induced NF-kappaB luciferase reporter cells, luminescence; inhibition, % at 12.5 µM; 350,000 compounds, 0.69% hits; AID 504558; in the data active means inhibition above about 41%; inconclusive means no clear call, values can overlap the other calls
HSF1 inhib – HSF1 inhibition. NIH3T3-HGL HSE-luciferase, MG132-induced, luminescence 8 h; active compounds read low. activity change, negative = inhibition, % at 7.5 µM (by protocol). 300,000 compounds, 0.77% hits. AID 2098;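 active means more than half of replicate wells show activity change below -50%, luminescence cut by over half; inconclusive means some wells, but at most half, below -50%; inactive means no replicate well below -50%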;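 further: luciferase reports HSF-1 transcriptional activity via heat shock element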
Each line names hits and unclear results; the compound was inactive in the other large screens. Compounds with a hit are over-represented: about 4.7% of the library has one in this group of screens.

O=C(OCc1ccccc1C(F)(F)F)c1ccc(Br)c(S(=O)(=O)N2CCOCC2)c1	none (no result: HSF1 activator, HSP90 inh, HSF1 inhib)
O=C(Nc1ccc(-c2nc3ncccc3o2)cc1)c1ccc([N+](=O)[O-])o1	HSF1 activator 150.8
Cc1nn(CC(=O)Nc2cccc(O)c2)c(=O)c2ccccc12	none (no result: HSF1 activator, HSP90 inh, HSF1 inhib)
Cc1onc(-c2ccc3c(c2)OCO3)c1-c1ccc2[nH]ccc2c1	TWEAK Fn14 block 62
N#CCC(=O)Nc1ccc(C(=O)OCC(=O)Nc2ccccc2Sc2ccccc2)cc1	HSF1 activator 63
Cc1ccc(S(=O)(=O)Nc2nnc(CC(C)(C)C)s2)cc1	TWEAK Fn14 block 109
COc1ccccc1/C=C/C1=NC(=C\C=C/c2ccccc2)/C(=O)O1	HSF1 activator 171
O=C1NC[C@H](CCCCN2C[C@H](Cc3ccccc3)N(Cc3ccccc3)C(=O)C2=O)N(CCc2ccccc2)C1=O	none (no result: HSF1 activator, HSP90 inh, EBV LMP1 NFkB, HSF1 inhib)
COC(=O)C1(Cc2ccccc2)NC(c2ccccc2C)C2C(=O)N(c3ccc4c(c3)OCO4)C(=O)C21 (stereo not given)	HSF1 inhib -73
O=C(CCc1nc2ccccc2c(=O)[nH]1)Nc1cc(C(F)(F)F)ccc1N1CCCC1	TROY NFkB inh 51, TWEAK Fn14 block 62 (no result: HSF1 activator, HSP90 inh, HSF1 inhib)
Cc1ccc(/C=C/C(=O)N2CCCC(C)C2)cc1 (stereo not given)	HSF1 activator 65
Cc1ccccc1C[n+]1cccc2ccccc21	none (no result: HSP90 inh)
Cc1ncc([N+](=O)[O-])n1CC(=O)Nc1ccc(F)cc1	HSF1 inhib -74
Cc1ccc2ccc(C(Nc3ccccn3)c3ccccc3)c(O)c2n1 (stereo not given)	none
COC(=O)c1ccc(Cl)c(NC(=O)CN(c2ccccc2)S(=O)(=O)c2ccc(OC)cc2)c1	TWEAK Fn14 block 60
Cc1ccc2[nH]c(=O)c(CN(CCCO)C(C)c3nnnn3Cc3ccco3)cc2c1 (stereo not given)	none
CCn1c(SCC(=O)Nc2nc3ccccc3s2)nnc1-c1ccc(Br)cc1	TWEAK Fn14 block 66
COc1ccccc1C(=O)Nc1nc2cc3c(cc2s1)OCO3	HSF1 activator 54.0
O=C(CSc1ncnc2ccccc12)Nc1ccc2c(c1)OCO2	TWEAK Fn14 block 65
Nc1ccc2c(c1)C(=O)C(=O)c1ccccc1-2	TROY NFkB inh 59, HSP90 inh 16, TWEAK Fn14 block 105, EBV LMP1 NFkB 86, HSF1 inhib -95
Cc1cc(NC(=O)Cn2cc([N+](=O)[O-])cn2)no1	TROY NFkB inh 88
CCCS(=O)(=O)NC(=O)C1(C)CCCN(C(=O)c2c(C)noc2C)C1 (stereo not given)	none (no result: HSF1 activator, HSP90 inh, EBV LMP1 NFkB, HSF1 inhib)
CCOC(=O)[C@]12CCC=C1N(CCC1=CCCCC1)C(=O)[C@H](CC(=O)N1CCSCC1)C2	none (no result: HSF1 activator, HSP90 inh, EBV LMP1 NFkB, HSF1 inhib)
CCN(CC)c1ccc(-c2nnc(SCC(=O)Nc3ccccc3C#N)n2-c2ccccc2)cc1	TWEAK Fn14 block 75 (no result: TROY NFkB inh)
CCCNC(=O)C1(C)CCCN(Cc2ccc(-c3ccccn3)cc2)C1 (stereo not given)	none (no result: HSF1 activator, HSP90 inh, EBV LMP1 NFkB, HSF1 inhib)
Cc1ccccc1S(=O)(=O)NC(=O)C1(C)CCN1C(=O)CC1CCCCC1 (stereo not given)	none (no result: HSF1 activator, HSP90 inh, EBV LMP1 NFkB, HSF1 inhib)
CC1(C(=O)NS(=O)(=O)c2cccc(Cl)c2)CCN1C(=O)CCc1cccs1 (stereo not given)	none (no result: HSF1 activator, HSP90 inh, EBV LMP1 NFkB, HSF1 inhib)
O=C(/C=C/c1cccc([N+](=O)[O-])c1)NC(=S)Nc1cccc(NC(=O)c2ccccc2Cl)c1	HSF1 activator 61
COc1ccc([C@H]2C[C@@H](O)[C@H](n3cc(C4CC4)nn3)CN2C(=O)C2CCCCC2)cc1	none (no result: HSF1 activator, HSP90 inh, HSF1 inhib)
COc1ccccc1NS(=O)(=O)c1cccc(C(=O)OCc2nc3ccccc3s2)c1	TROY NFkB inh 67.7, TWEAK Fn14 block 57.8
Cc1cc(O)ccc1-c1cccc2nccn12	none (no result: HSF1 activator, HSP90 inh, EBV LMP1 NFkB, HSF1 inhib)
COc1ccc(C(C)(O)c2nc(-c3cccc(C#N)c3)cs2)cc1 (stereo not given)	none (no result: HSF1 activator, HSP90 inh, EBV LMP1 NFkB, HSF1 inhib)
CCN1C(c2ccccc2)C(C)C(=O)C(C)C1c1ccccc1 (stereo not given)	TWEAK Fn14 block 83 (no result: TROY NFkB inh)
S=C1NCN(CCc2ccccc2)CN1Cc1ccccc1	TWEAK Fn14 block 96
Cc1nc(Nc2nc(CSc3ccc(Cl)cc3)cc(=O)[nH]2)nc2ccccc12	HSF1 activator 61
CCOC(=O)N1CCN(CC(O)COC2CC(C)CC(C)(C)C2)CC1 (stereo not given)	HSF1 inhib -84.5
O=c1[nH]c2cc([N+](=O)[O-])ccc2c2cc(Br)ccc12	none (no result: HSF1 activator, HSP90 inh, HSF1 inhib)
COc1c(C)cc(C(O)c2ncc(-c3ccc(Cl)cc3)[nH]2)cc1C (stereo not given)	none (no result: HSF1 activator, HSP90 inh, EBV LMP1 NFkB, HSF1 inhib)
COc1ccc(C(=S)Nc2ccc(C)cc2)cc1	HSF1 activator 63
N#Cc1c(-c2ccccc2)nc(SCc2cccc(Cl)c2)[nH]c1=O	TROY NFkB inh 58
CCCc1cnc(Nc2nc(C(N)Cc3ccc(C(F)(F)F)cc3)cs2)nc1 (stereo not given)	none (no result: HSF1 activator, HSP90 inh, EBV LMP1 NFkB, HSF1 inhib)
C(=C\c1ccccc1)/CN1CCN(C(CCc2ccccc2)c2nnnn2C2CCCC2)CC1 (stereo not given)	none (no result: HSF1 activator, HSP90 inh, EBV LMP1 NFkB, HSF1 inhib)
Cn1c(C(=O)Nc2ccccc2)cc2sccc21	none
CCOC(=O)c1sc(NC(=O)CCN2CCCCCC2)c(C(=O)OCC)c1C	HSF1 activator 193
CC(=O)NCCn1c(C)cc2ccccc21	none (no result: HSP90 inh)
CCCCCCn1cc(CN2CC(N3CCN(C4CCN(C)CC4)CC3)CS2(=O)=O)nn1 (stereo not given)	none (no result: HSF1 activator, HSP90 inh, EBV LMP1 NFkB, HSF1 inhib)
COc1c(C)cc(C(O)c2ncc(-c3ccccc3)[nH]2)cc1C (stereo not given)	none (no result: HSF1 activator, HSP90 inh, EBV LMP1 NFkB, HSF1 inhib)
O=C(NCc1ccncc1)C(=O)Nc1nc(C23CC4CC(CC(C4)C2)C3)cs1	TROY NFkB inh 57, TWEAK Fn14 block 76
Cc1cccc(C(=O)Oc2ccc(/C=N/NC(=O)c3ccccc3O)cc2)c1	HSF1 activator 55.2
NC(=S)COc1ccccc1	none
COC(=O)c1cccc2c1-c1ccccc1/C2=N\NC(N)=O	none
C/C(=N\NC(=O)COc1ccccc1-c1ccccc1)c1cccnc1	none
COc1ccccc1CCC(=O)Nc1ccc2c(c1)c(=O)n(C)n2C	none (no result: HSF1 activator, HSP90 inh, EBV LMP1 NFkB, HSF1 inhib)
CC1(C(=O)NS(=O)(=O)c2ccccc2)CCN1C(=O)COc1ccc(Cl)cc1 (stereo not given)	none (no result: HSF1 activator, HSP90 inh, EBV LMP1 NFkB, HSF1 inhib)
C#CCN(C[C@@H]1[C@@H](OC(=O)NCc2ccccc2F)[C@@H](OC(=O)NCc2ccccc2F)Cn2c(=O)ccc(=O)n21)S(=O)(=O)c1ccc(C)cc1	TROY NFkB inh 61, TWEAK Fn14 block 107, EBV LMP1 NFkB 61 (no result: HSF1 activator, HSP90 inh, HSF1 inhib)
COc1ccc2nc(NN=C(C)c3ccccn3)cc(C)c2c1	EBV LMP1 NFkB 79 (no result: HSF1 activator, HSP90 inh, HSF1 inhib)
Cn1cc(-c2nnc(-c3ccccc3)o2)c2ccccc21	HSF1 activator 65.5
NS(=O)(=O)c1ccc(-c2ccc(/C=N/NC(=O)c3ccccc3O)o2)cc1	none
Cc1cccc(-c2cc3nc(C)cc(C)n3n2)c1	HSF1 activator 60
CC1(C)OC(=O)C2=C(C[C@@H](C3CCCC3)O[C@H]2c2ccc(Cl)cc2)O1	none (no result: HSF1 activator, HSP90 inh, EBV LMP1 NFkB, HSF1 inhib)
Cc1ccc(S(=O)(=O)NC2CCSC2=O)cc1C (stereo not given)	EBV LMP1 NFkB 69 (no result: HSF1 activator, HSP90 inh, HSF1 inhib)
CC(O)CNC(=O)C1CCN(Cc2ccc(OCc3ccccc3)cc2)CC1 (stereo not given)	none
O=c1[nH]c(CSc2ccccn2)nc2c1cnn2-c1ccccc1	HSF1 activator 57
CNC(=S)Nc1ccc2nc(C)c(C)nc2c1	EBV LMP1 NFkB 50
O=C(Nc1ccccc1)c1cc(C2CCCCN2S(=O)(=O)c2ccc(F)cc2F)on1 (stereo not given)	none (no result: HSF1 activator, HSP90 inh, EBV LMP1 NFkB, HSF1 inhib)
